Drawing on PubChem BioAssay (NCATS), this text covers activity change, negative = inhibition, outcome and Potency for nine compounds.

Structures are written as SMILES. A number with no mark means an inactive call. Inconclusive results are not listed. The source made the active and inactive calls. Unless noted, calls come from the whole dose curve; as a rule, active = well fitted curve in the direction sought with a large enough effect; inconclusive = small, poorly fitted or top-dose-only effect, or another doubt; inactive = no such curve, though single readings can be large; an effect the other way counts as inactive or inconclusive.

Assay [1] is described as follows: NFAT Signaling Pathway (AID 444; active = well fitted curve in either direction with a large enough effect, not every such curve was filed as active;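 note: carbachol stimulus at about its EC50 of 1 µM final; % is set by controls: 0 for no effect and ±100 for the full control effect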). Conditions: Jurkat NFAT-bla M1, carbachol, beta-lactamase ratio, 5 h. The gist of the method:
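Read-out: CCF4 FRET ratio (460 nm/530 nm) after 1 h RT dye loading, used for %activity and AC50 from titration series. Cells: Jurkat NFAT-β-lactamase/M1 line, treated with compound plus 1 uM carbachol for 5 h, 37 °C.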

Assay [2] in a line: Stat Signaling Pathway (AID 446; active = well fitted curve in either direction with a large enough effect, not every such curve was filed as active;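 note: ME-180 cervical cancer cells given 40 pM IL-6 alongside compound; SIE-controlled beta-lactamase reporter measured as 460/530 nm FRET emission ratio; % is set by controls: 0 for no effect and ±100 for the full control effect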). Conditions: ME-180 (cervical carcinoma) SIE beta-lactamase reporter, IL-6 stimulated, 5 h; series mostly up to 38 µM. The procedure, abridged: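 IL-6/STAT signaling read in ME-180 cells via an SIE beta-lactamase reporter. Stimulus was 40 pM IL-6 (its AC50) for 5 hrs, so both activation and inhibition register.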
For assay [3], the system named is Zika virus NS2B-NS3 protease. Nature of the assay: Primary screen GU AMC qHTS for Zika virus inhibitors (AID 1347154).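 Note: 0% = no-inhibitor control and -100% = no-enzyme control; nearly all actives have a fitted effect of over 70% in size.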 Conditions: Zika NS2B-NS3 unlinked protease, AMC fluorogenic substrate; series mostly up to 54.1 µM. The gist of the method:
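Fluorogenic AMC-substrate cleavage by noncovalent NS2B-NS3 protease complex (25 nM, pH 8.0 Tris buffer with Tween 20) followed for 15 minutes at room temperature (~20% conversion). Percent inhibition from ex340/em450 signal change, fitted by 4-parameter Hill equation.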
A general note: Quantitative high-throughput screening tests each substance at several concentrations.

Assay [4] in a line: Primary qHTS for small molecule stabilizers of the endoplasmic reticulum resident proteome: Secreted ER Calcium Modulated Protein (SERCaMP) assay (AID 1508630). Note: % is set by controls: 0 for no effect and ±100 for the full control effect. Conditions: SH-SY5Y GLuc-SERCaMP (Gaussia luciferase released on ER calcium loss) secretion, thapsigargin, luminescence; series mostly up to 38.4 µM. The gist of the method: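 GLuc-SERCaMP-expressing SH-SY5Y cells, pretreated 16 h with compound, are challenged with thapsigargin to empty ER calcium stores; after 4 h, coelenterazine is added directly to the medium and luminescence is imaged.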

The target in assay [5] is Glucocorticoid receptor (Homo sapiens) (UniProt P04150). Nature of the assay: GR-GFP Redistribution (AID 450;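 active = compounds whose dose series gives a full or clear partial fitted curve of increased nuclear translocation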; note: potency is the fitted concentration of half-maximal effect). Conditions: U2OS GR-GFP nuclear translocation, laser cytometry, 2 h.
Sequence of Glucocorticoid receptor (Homo sapiens) (P04150 whole entry, looked up, the tested form may be a part): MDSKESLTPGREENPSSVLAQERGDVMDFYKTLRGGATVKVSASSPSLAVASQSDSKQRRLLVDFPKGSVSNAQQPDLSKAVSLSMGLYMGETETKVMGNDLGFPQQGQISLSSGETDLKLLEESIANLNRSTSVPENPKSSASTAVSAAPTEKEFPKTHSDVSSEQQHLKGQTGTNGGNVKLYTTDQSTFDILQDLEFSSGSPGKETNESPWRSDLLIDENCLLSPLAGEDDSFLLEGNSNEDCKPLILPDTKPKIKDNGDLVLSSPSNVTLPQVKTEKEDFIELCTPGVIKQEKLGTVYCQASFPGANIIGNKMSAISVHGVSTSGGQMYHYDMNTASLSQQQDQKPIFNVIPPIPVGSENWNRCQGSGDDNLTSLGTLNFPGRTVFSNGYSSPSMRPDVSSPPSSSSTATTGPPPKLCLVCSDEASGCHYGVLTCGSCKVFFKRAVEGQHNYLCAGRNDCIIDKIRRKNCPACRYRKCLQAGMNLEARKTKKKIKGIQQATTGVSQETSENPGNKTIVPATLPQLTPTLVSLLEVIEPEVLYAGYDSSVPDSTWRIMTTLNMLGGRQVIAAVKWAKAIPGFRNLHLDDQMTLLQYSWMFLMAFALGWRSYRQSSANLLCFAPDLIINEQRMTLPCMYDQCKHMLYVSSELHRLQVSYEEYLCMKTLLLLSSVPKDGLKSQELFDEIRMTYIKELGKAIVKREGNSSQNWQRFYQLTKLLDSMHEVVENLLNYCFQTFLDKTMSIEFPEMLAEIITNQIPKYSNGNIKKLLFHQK
The target is the same in assay [6]. Kind of assay: GR-EFC Redistribution (AID 451; calls by dose curve; note: potency is the fitted concentration of half-maximal effect). Conditions: CHO-K1 GR-EFC translocation, beta-gal luminescence, 2 h. The gist of the method: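 Translocation of GR-ED fusion to nuclear EA restores b-gal, read by luminescence after 1 h room-temperature detection. Engineered CHO-K1 biosensor cells, 1,000/well, exposed 2 h at 37 C to titrations up to 46 uM final.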

Assay [7] addresses DNA dC->dU-editing enzyme APOBEC-3G (Homo sapiens) (UniProt Q9HC16). Nature of the assay: qHTS for inhibitors of Vif-A3G interactions: Validation (AID 588379). Note: 0% is about no effect. Conditions: Vif-A3G protein interaction assay; series mostly up to 46.1 µM. The gist of the method:
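HeLa cells stably expressing Vif and A3G-eYFP, 700 cells/well, incubated overnight at 37 deg C, then exposed to compound overnight at 37 deg C. Inhibition of Vif-mediated degradation read as increased yellow fluorescence (Ex 488/Em 500-530) by laser-scanning cytometry.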

Assay [8] addresses Cytochrome P450 1A2 (Homo sapiens) (UniProt P05177). Kind of assay: p450-cyp1a2 (AID 410; calls by dose curve; note: potency is the fitted concentration of half-maximal effect;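 for activity change, negative = inhibition: -100% = full effect of reference inhibitor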). Conditions: recombinant CYP1A2, luciferin-ME demethylation, luminescence; series mostly up to 57 µM. The gist of the method: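 Luminescent readout of luciferin formed from Luciferin-ME by human CYP1A2; data normalized against complete inhibition by 57 uM furafylline. Enzyme 20nM, substrate 100uM at Km, 100mM KPO4 buffer, 60 min reaction at room temperature.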

Assay [9] has as its target Mitogen-activated protein kinase 10 (Mus musculus) (UniProt Q61831). Kind of assay: JNK3 AlphaScreen Assay (AID 530; active = well fitted curve in either direction with a large enough effect, not every such curve was filed as active;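 note: kinase came from lysate of stimulated human HepG2 cells; signal reports phosphorylation of biotinylated GST-cJun 1-79 at Ser73 with 10 µM ATP; % is set by controls: 0 for no effect and ±100 for the full control effect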). Conditions: JNK3 lysate, c-Jun phosphorylation; series mostly up to 57.1 µM. The procedure, abridged:
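Compound titrations were preincubated 15 minutes at room temperature with substrate, antibody and pre-activated JNK3-containing HepG2 lysate. Reactions were started with 10 uM ATP and stopped with EDTA-containing bead buffer for AlphaScreen detection.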

Assay [10] concerns the target 3',5'-cyclic-AMP phosphodiesterase 4B (Homo sapiens) (UniProt Q07343). Nature of the assay: qHTS Assay for Inhibitors of PDE-IV (AID 607; active = well fitted activation curve with a large enough effect in the main read-out, with a control signal flat, not every such curve was filed as active; note: % of control where 0% means no effect). Conditions: HEK293 ACTOne CNG channel cells, membrane potential fluorescence; series mostly up to 22.9 µM. The gist of the method:
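Live HEK293 cells with a modified cyclic nucleotide-gated (CNG) channel report intracellular cAMP via membrane-potential dye fluorescence (ex 535/em 590 nm). Endogenous PDE-IV was targeted. Compounds were tested at up to 22.9 uM final; RO 20-1724 100 uM served as control.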

The target in assay [11] is Guanine nucleotide-binding protein G(i) subunit alpha-1 (Homo sapiens) (UniProt P63096). Nature of the assay: qHTS Assay for Inhibitors of RGS12 GoLoco Motif Activity (Green Fluorophore) (AID 879).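 Note: 0% = labeled peptide with Gαi1 and full inhibition = labeled peptide alone without protein; negative values mean loss of peptide binding seen as reduced polarization.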 Conditions: Galphai1/FITC-RGS12 GoLoco peptide, fluorescence polarization; series mostly up to 57.1 µM. The gist of the method: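 Fluorescence polarization assay: 50 nM Gαi1 with 10 nM FITC-labeled RGS12 GoLoco peptide in 10 mM Tris pH 7.5, 150 mM NaCl, 0.1 mM GDP, 0.05% NP40, 10 min at room temperature with compound.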
Sequence of Guanine nucleotide-binding protein G(i) subunit alpha-1 (Homo sapiens) (P63096 whole entry, looked up): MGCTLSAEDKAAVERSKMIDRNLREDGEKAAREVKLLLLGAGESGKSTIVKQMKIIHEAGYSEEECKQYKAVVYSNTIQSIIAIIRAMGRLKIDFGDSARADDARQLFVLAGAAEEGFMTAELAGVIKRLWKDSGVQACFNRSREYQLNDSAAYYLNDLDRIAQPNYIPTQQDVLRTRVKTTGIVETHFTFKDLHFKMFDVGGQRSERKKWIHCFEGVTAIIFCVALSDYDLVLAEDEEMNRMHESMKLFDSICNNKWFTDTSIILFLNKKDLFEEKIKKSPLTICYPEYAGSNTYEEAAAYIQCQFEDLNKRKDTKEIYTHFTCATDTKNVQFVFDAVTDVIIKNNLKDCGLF

The target of assay [12] is Muscarinic acetylcholine receptor M1 (Rattus norvegicus) (UniProt P08482). Kind of assay: qHTS Assay for Antagonists of Acetylcholine Muscarinic M1 Receptor: Measurement of IP-One Response (AID 944). Note: nearly all actives have a fitted effect of over 75% in size. Conditions: CHO-M1 cells, IP-One HTRF, antagonist mode; series mostly up to 46.1 µM. The procedure, abridged:
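M1-CHO (rat), 2000 cells/well, overnight recovery; cpd 10 min; carbachol EC80 (200 nM), 30 min, HEPES buffer + 50 mM LiCl pH 7.4; IP-One HTRF, Ex 337, Em 620/665 nm.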

Assay [13] concerns the target Pyruvate kinase (Leishmania mexicana) (UniProt Q27686). Kind of assay: qHTS Validation Assay for Inhibitors of Leishmania Mexicana Pyruvate Kinase (AID 945).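 Note: 0% = DMSO only neutral control wells.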 Conditions: purified L. mexicana pyruvate kinase, enzyme activity, E451W mutant enzyme; series mostly up to 57.5 µM. The gist of the method:
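Mutant LmPYK (E451W), 0.2 nM, plus 0.5 mM PEP and 0.1 mM ADP in 50 mM imidazole pH 7.2 containing 0.01% Tween 20 and 0.05% BSA. Incubated 1 h at room temperature; luminescence via PKLight, normalized to DMSO.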

The target of assay [14] is Pyruvate kinase PKM (Homo sapiens) (UniProt P14618). Nature of the assay: qHTS Assay for Activators of Human Muscle Pyruvate Kinase (AID 954; active = well fitted curve in the direction sought with a large enough effect, not every such curve was filed as active;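 note: 0% = uninhibited enzyme and -100% = no enzyme or full thiadiazolimine inhibition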). Conditions: purified human muscle pyruvate kinase, luciferase-coupled luminescence, 1 h; series mostly up to 57.5 µM. The gist of the method:
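Enzyme was run at intermediate activity so both inhibitors and activators could be detected. ATP formed from ADP and PEP by 0.1 nM human PKM2 during a 1 h room-temperature incubation was quantified by coupled luciferase luminescence.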

In assay [15] the target is Alpha-galactosidase (Coffea arabica) (UniProt Q42656). Nature of the assay: Counterscreen for Glucocerebrosidase Inhibitors: qHTS Assay for Coffee Bean alpha-Galactosidase at pH 4.5 (AID 957).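 Note: plate controls were enzyme alone for no effect and no enzyme for full effect.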 Conditions: purified coffee bean alpha-galactosidase, fluorogenic substrate; series mostly up to 76.9 µM. The procedure, abridged:
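Coffee bean alpha-galactosidase 2 nM, substrate 4-MU-alpha-Gal 80 uM, pH 4.5 citrate/Tween-20, 20 min RT. Cpd titration 0.7 nM–77 uM. Stop pH 10, fluorescence 365/440 nm; Hill-equation AC50.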
(In general: The purpose of a counterscreen is to sort out artefacts and off-target activity.)

In assay [16] the target is Alpha-galactosidase A (Homo sapiens) (UniProt P06280). Kind of assay: Counterscreen for Glucocerebrosidase Inhibitors: qHTS Assay for Human alpha-Galactosidase at pH 4.5 (AID 992). Note: 0% is about no effect. Conditions: purified enzyme, fluorogenic substrate; series mostly up to 76.9 µM. The procedure, abridged: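 Read-out is 4-methylumbelliferone fluorescence (365 nm excitation, 440 nm emission) after a pH 10 NaOH/glycine stop. Reactions held 2 nM enzyme and 80 uM substrate at pH 4.5 for 20 min at room temperature.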
Sequence of Alpha-galactosidase A (Homo sapiens) (P06280 whole entry, looked up): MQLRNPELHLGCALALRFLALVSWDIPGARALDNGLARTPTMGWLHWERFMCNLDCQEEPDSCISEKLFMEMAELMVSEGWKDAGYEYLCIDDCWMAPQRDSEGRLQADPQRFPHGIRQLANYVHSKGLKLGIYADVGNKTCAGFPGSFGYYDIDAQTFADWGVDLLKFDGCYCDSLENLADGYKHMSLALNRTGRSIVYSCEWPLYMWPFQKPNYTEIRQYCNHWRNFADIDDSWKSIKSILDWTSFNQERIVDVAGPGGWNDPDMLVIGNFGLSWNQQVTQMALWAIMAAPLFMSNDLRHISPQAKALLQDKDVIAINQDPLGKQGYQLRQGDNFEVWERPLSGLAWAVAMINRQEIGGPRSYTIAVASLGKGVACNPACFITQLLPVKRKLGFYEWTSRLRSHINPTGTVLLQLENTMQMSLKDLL

Assay [17] addresses alpha-glucosidase (Oryza sativa, rice) (UniProt Q653V4). Kind of assay: Counterscreen for Glucocerebrosidase Inhibitors: qHTS Assay for Rice alpha-Glucosidase at pH 5.0 (AID 997).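 Note: 0% = full activity with enzyme and -100% = basal without enzyme.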 Conditions: rice alpha-glucosidase enzyme activity; series mostly up to 76.9 µM. The gist of the method:
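Rice alpha-glucosidase (4 nM final) with 400 uM 4-methylumbelliferyl-alpha-D-glucopyranoside in citrate buffer pH 5.0, 20 min at room temperature, stopped at pH 10; fluorescence 365/440 nm, compounds 0.7 nM–77 uM, AC50 from Hill fits.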

Assay [18] has as its target Alpha-galactosidase (Coffea arabica) (UniProt Q42656). Nature of the assay: Counterscreen for Glucocerebrosidase Inhibitors: qHTS Assay for Coffee Bean alpha-Galactosidase at pH 5.9 (AID 998).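 Note: plate controls were uninhibited enzyme for no effect and no-enzyme basal signal for full effect.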 Conditions: coffee bean alpha-galactosidase enzyme assay; series mostly up to 76.9 µM. The procedure, abridged: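 Compounds were titrated from 0.7 nM to 77 uM against green coffee bean alpha-galactosidase (2 nM) using 80 uM fluorogenic 4-methylumbelliferyl substrate. After 20 min at room temperature, reactions were stopped at pH 10 and read by fluorescence.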

Assay [19] has as its target Ubiquitin carboxyl-terminal hydrolase 1 (Homo sapiens) (UniProt O94782). Nature of the assay: Inhibitors of USP1/UAF1: Pilot qHTS (AID 504865).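 Note: rhodamine fluorescence freed from ubiquitin-rhodamine substrate followed over time; top concentration of the series differs between compounds; % is set by controls: 0 for no effect and ±100 for the full control effect; nearly all actives have a fitted effect of over 35% in size.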 Conditions: purified USP1/UAF1, Ub-rhodamine cleavage fluorescence; series mostly up to 114 µM. The gist of the method:
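Deubiquitinase activity followed as kinetic rhodamine fluorescence release from 150 nM Ub-Rho. 1 nM USP1/UAF1 with compound, after 15 min room-temperature preincubation, in HEPES pH 7.8 buffer containing TCEP, EDTA, BSA and Tween-20.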

Sequence of 3',5'-cyclic-AMP phosphodiesterase 4B (Homo sapiens) (Q07343 whole entry, looked up): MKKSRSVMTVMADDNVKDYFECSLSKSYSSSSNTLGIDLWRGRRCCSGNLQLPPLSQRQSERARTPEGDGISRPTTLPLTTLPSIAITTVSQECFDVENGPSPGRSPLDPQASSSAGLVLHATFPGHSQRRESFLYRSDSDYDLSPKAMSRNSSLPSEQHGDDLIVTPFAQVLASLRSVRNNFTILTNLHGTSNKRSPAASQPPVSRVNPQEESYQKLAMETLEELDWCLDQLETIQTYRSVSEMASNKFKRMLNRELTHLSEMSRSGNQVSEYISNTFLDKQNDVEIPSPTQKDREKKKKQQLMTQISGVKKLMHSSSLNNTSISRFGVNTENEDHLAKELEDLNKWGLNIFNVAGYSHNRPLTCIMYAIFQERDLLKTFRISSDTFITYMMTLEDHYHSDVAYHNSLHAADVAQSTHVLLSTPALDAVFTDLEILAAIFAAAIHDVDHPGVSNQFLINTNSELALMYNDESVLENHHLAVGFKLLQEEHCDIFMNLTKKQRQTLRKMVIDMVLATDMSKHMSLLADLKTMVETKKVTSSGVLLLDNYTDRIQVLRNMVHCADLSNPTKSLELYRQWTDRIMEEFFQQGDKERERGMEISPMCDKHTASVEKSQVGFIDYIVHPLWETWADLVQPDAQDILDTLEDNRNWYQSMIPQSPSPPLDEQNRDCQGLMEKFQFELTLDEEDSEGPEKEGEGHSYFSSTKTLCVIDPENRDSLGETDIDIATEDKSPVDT
Sequence of Pyruvate kinase (Leishmania mexicana) (Q27686 2-499 E452W): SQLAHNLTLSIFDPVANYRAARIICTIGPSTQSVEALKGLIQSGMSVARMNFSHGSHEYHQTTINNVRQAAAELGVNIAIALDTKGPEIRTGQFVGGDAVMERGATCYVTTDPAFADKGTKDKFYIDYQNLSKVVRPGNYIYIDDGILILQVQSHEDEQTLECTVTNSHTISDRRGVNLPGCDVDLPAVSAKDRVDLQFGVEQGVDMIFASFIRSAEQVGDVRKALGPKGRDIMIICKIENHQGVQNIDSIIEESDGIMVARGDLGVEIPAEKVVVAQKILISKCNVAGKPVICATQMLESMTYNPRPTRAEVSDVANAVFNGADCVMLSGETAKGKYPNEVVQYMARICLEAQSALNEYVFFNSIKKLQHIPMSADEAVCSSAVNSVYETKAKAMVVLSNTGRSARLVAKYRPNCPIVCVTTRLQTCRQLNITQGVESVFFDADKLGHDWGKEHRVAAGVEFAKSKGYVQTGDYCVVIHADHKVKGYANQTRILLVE
Sequence of Muscarinic acetylcholine receptor M1 (Rattus norvegicus) (P08482 whole entry, looked up): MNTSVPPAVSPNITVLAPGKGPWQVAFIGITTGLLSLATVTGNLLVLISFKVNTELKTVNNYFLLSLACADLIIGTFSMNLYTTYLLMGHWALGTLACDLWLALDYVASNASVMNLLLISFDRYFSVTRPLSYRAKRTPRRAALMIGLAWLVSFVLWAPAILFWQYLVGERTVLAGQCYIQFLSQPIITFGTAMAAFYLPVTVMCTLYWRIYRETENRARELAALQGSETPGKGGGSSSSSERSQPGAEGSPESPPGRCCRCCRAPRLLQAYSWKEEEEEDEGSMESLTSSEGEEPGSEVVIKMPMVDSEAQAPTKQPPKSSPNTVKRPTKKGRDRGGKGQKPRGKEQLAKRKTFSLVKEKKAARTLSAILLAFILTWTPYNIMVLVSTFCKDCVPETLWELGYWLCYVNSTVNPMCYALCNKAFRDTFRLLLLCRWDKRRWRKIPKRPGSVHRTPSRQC
Sequence of Pyruvate kinase PKM (Homo sapiens) (P14618 whole entry, looked up): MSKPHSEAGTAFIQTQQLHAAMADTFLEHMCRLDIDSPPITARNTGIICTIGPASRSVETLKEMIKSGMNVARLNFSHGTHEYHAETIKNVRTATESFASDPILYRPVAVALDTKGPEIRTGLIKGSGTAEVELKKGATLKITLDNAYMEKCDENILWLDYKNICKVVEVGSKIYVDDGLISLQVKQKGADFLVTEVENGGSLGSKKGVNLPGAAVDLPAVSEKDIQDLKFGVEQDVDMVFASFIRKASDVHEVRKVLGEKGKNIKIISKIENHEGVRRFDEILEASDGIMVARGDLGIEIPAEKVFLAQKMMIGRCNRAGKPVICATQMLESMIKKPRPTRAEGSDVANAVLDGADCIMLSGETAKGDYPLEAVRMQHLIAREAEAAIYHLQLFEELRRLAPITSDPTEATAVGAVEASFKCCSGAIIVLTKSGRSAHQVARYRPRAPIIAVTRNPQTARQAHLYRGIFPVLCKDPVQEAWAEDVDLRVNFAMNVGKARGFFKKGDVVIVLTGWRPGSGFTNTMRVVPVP
Sequence of DNA dC->dU-editing enzyme APOBEC-3G (Homo sapiens) (Q9HC16 whole entry, looked up): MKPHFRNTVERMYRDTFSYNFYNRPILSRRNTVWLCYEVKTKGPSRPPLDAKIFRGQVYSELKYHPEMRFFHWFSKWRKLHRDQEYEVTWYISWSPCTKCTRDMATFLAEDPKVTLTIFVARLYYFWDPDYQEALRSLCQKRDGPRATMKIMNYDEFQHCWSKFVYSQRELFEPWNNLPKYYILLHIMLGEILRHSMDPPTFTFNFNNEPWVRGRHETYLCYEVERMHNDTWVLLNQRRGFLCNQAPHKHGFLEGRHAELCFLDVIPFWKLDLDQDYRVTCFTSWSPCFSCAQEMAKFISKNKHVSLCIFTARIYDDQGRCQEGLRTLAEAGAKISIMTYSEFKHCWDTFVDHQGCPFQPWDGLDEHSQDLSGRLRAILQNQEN
Sequence of Cytochrome P450 1A2 (Homo sapiens) (P05177 whole entry, looked up): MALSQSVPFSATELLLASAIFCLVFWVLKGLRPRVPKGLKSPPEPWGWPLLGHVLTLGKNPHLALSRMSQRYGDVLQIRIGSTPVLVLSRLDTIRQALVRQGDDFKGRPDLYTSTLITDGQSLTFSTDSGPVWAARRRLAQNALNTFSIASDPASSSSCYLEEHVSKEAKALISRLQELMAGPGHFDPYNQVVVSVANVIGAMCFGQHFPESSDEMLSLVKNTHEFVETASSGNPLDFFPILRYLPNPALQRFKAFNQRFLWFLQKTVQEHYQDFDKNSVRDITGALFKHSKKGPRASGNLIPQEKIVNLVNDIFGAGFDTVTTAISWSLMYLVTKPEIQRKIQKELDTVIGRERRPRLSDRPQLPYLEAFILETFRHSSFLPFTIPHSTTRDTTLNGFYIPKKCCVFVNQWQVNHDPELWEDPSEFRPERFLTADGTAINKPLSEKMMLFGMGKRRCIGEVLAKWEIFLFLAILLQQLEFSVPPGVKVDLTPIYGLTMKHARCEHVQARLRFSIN

Take `CN1CCN(C(=O)OC2c3nccnc3C(=O)N2c2ccc(Cl)cn2)CC1` (centres undefined): the activity change, negative = inhibition in assay [1] (at 17.2 µM (top of the series)) was 3%. For the same compound, the compound was called inactive in assay [2]. Moreover, the Potency entry in [3] and in [4] was “inactive” throughout.

Consider `CCN1C[C@]2(COC(=O)c3ccccc3N3C(=O)C[C@H](C)C3=O)CC[C@H](OC)[C@@]34[C@@H]5C[C@H]6[C@H](OC)[C@H]5[C@](O)(C[C@@H]6OC)[C@@](O)([C@@H](OC)[C@@H]23)[C@@H]14`, for which the Potency in [5] and in [6] was greater than 46 µM each time. Moreover, the Potency entry in assay [7], in [3] and in assay [4] was “inactive” in each case.

With `c1ccc(CCCCN2CCC(c3ccccc3)CC2)cc1`, the Potency in [8] was 15.8 µM (active); in assay [5], greater than 46 µM. For the same compound, the compound was classed as inactive in assay [9]. In addition, the Potency entry in [3] and in [4] was “inactive” in each case.

As to `c1ccc([C@H]2CNCc3ccccc32)cc1`, the Potency result in [8], in assay [7], in assay [3] and in assay [4] was “inactive” each time. In addition, in assay [5], the Potency is greater than 46 µM. Besides, in assay [9], the outcome was inactive.

For the compound `CC(C)(Cc1c[nH]c2ccc(Cl)cc12)NCCOc1ccccc1OCC1CC1`, the Potency in [5] is greater than 46 µM. In addition, the compound was called inactive in [9]. Also, the Potency entry in assay [3] and in assay [4] was “inactive” in each case.

For the compound `C[C@H](N)Cc1cnc[nH]1`, the activity change, negative = inhibition in [1] (at 38 µM (top of the series)) is 4.34%. The compound was called inactive in assay [2], in assay [9], in assay [11], in assay [13], in [14] and in assay [15]. Also, the compound was classed as inactive in [16], in [17] and in [18]. For the same compound, the Potency in assay [5] and in assay [6] was greater than 46 µM in each case. The Potency entry in assay [10], in [12], in assay [7], in assay [3] and in assay [4] was “inactive” throughout.

On to `COc1ccc(CNC(=O)/C=C\c2ccc3[nH]cc(CCN(C)C)c3c2)cc1`, for which the Potency result in assay [8], in [10], in assay [12], in assay [19], in [7] and in assay [3] was “inactive” in each case. Also, in assay [4], the Potency entry was “inactive”. Further, the activity change, negative = inhibition in [1] (at 38 µM (top of the series)) was -13.5%. Further, the compound was classed as inactive in [2], in assay [9], in [11], in assay [13], in assay [14] and in [15]. The compound was called inactive in assay [16] and in [17]. Moreover, the Potency in assay [5] and in assay [6] was greater than 46 µM throughout.

For `C=C1[C@@H](O)C2C=CC[C@H](C)C(=O)[C@@](C)(O)C=C[C@@H](OC(C)=O)[C@@]23C(=O)N[C@H](Cc2ccccc2)[C@@H]3[C@@H]1C` (some centres undefined), the Potency entry in assay [8], in [10], in assay [19], in assay [7], in assay [3] and in assay [4] was “inactive” in each case. For the same compound, the Potency in [5] and in assay [6] was greater than 46 µM each time. Also, in [9], the compound was called inactive.

As to `O=C1NCN(c2ccccc2)C12CCN(C[C@H]1COc3ccccc3O1)CC2`, in assay [8], the Potency was 12.6 µM (active). In addition, the activity change, negative = inhibition in [1] (at 38 µM (top of the series)) is 1.71%. Further, the compound was called inactive in [2], in assay [9], in [11], in assay [13], in [14] and in assay [15]. The compound was classed as inactive in assay [16], in assay [17] and in assay [18]. Further, the Potency entry in [10], in assay [12], in [7], in assay [3] and in assay [4] was “inactive” in each case.
